# Assay results published in the supplement of paper PMC3545927.
# The other results are listed elsewhere or left out. The hit rate among all sequences tested is not known here.
# B1: HC1398 (peptide)
# chain: CADRLQVLDSAGNASASA
# B2: HC1024 (peptide)
# chain: CAQFKQKALGAGNASASA
# B3: HC1507 (peptide)
# chain: CANCGYRRCRAGNASASA
# B4: HC661 (peptide)
# chain: CAPVSARRGRAGNASASA
# B5: HC592 (peptide)
# chain: CAPLNVRGGRAGNASASA
# B6: HC2180 (peptide)
# chain: CAECVTSTWVAGNASASA
# B7: FS-786 (peptide)
# chain: CAGRARCYRSAGNASASA
# B8: FS-875 (peptide)
# chain: CASVNRNKKSAGNASASA
# B9: HC2316 (peptide)
# chain: CAGVPCHRPSAGNASASA
# B10: FS-661 (peptide)
# chain: CAGVARFYRSAGNASASA
# B11: FS-169 (peptide)
# chain: CAGVARVRKSAGNASASA
# B12: FS-429 (peptide)
# chain: CAGKSRLKKSAGNASASA
# B13: FS-127 (peptide)
# chain: CAGPARPWKSAGNASASA
# B14: HC667 (peptide)
# chain: CAGPADGMVSAGNASASA
# B15: FS-290 (peptide)
# chain: CARPSRLKKFAGNASASA
# B16: HC2522 (peptide)
# chain: CASTQCSAHLAGNASASA
# B17: HC1271 (peptide)
# chain: CASPDAELIEAGNASASA
# B18: HC2571 (peptide)
# chain: CASTPCSAHDAGNASASA
# B19: HC1065 (peptide)
# chain: CAFNILGGWVAGNASASA
# B20: HC890 (peptide)
# chain: CATQTVDFSLAGNASASA
# B21: HC1984 (peptide)
# chain: CAIVCCSMSYAGNASASA
# B22: HC2070 (peptide)
# chain: CAVVCCSMVYAGNASASA
# B23: HC587 (peptide)
# chain: CAVEAQLHVWAGNASASA
# B24: FS-645 (peptide)
# chain: CACPGRPWKSAGNASASA
# B25: HC1296 (peptide)
# chain: CAPAEILRKSAGNASASA
# B26: FS-1525 (peptide)
# chain: CAGPARSHRSAGNASASA
# B27: HC2394 (peptide)
# chain: CAEVPCHRKSAGNASASA
# B28: FS-915 (peptide)
# chain: CAQSLRQRKSAGNASASA
# B29: FS-160 (peptide)
# chain: CAGKPRVRKSAGNASASA
# B30: FS-244 (peptide)
# chain: CAGMIRVRKSAGNASASA
# B31: HC1689 (peptide)
# chain: CAMYECSQHLAGNASASA
# B32: HC137 (peptide)
# chain: CAEVVYSTWVAGNASASA
# B33: HC2533 (peptide)
# chain: CASTPCSRHLAGNASASA
# B34: HC48 (peptide)
# chain: CATTPMSGSWAGNASASA
# B35: FS-1245 (peptide)
# chain: CAPSNRSARAAGNASASA
# B36: FS-1043 (peptide)
# chain: CAPEIRQARAAGNASASA
# B37: HC1088 (peptide)
# chain: CAYGAGVAGAAGNASASA
# B38: FS-2912 (peptide)
# chain: CAREIRQAFKAGNASASA
# B39: FS-5 (peptide)
# chain: CAAMFRVRRNAGNASASA
# B40: HC656 (peptide)
# chain: CAAACGDIINAGNASASA
# B41: FS-1348 (peptide)
# chain: CAIRARVARAAGNASASA
# B42: HC1579 (peptide)
# chain: CAPTLWARMIAGNASASA
# B43: FS-2988 (peptide)
# chain: CARLKKSQFLAGNASASA
# Target: furin, P09958
# Sequence (P09958 whole entry): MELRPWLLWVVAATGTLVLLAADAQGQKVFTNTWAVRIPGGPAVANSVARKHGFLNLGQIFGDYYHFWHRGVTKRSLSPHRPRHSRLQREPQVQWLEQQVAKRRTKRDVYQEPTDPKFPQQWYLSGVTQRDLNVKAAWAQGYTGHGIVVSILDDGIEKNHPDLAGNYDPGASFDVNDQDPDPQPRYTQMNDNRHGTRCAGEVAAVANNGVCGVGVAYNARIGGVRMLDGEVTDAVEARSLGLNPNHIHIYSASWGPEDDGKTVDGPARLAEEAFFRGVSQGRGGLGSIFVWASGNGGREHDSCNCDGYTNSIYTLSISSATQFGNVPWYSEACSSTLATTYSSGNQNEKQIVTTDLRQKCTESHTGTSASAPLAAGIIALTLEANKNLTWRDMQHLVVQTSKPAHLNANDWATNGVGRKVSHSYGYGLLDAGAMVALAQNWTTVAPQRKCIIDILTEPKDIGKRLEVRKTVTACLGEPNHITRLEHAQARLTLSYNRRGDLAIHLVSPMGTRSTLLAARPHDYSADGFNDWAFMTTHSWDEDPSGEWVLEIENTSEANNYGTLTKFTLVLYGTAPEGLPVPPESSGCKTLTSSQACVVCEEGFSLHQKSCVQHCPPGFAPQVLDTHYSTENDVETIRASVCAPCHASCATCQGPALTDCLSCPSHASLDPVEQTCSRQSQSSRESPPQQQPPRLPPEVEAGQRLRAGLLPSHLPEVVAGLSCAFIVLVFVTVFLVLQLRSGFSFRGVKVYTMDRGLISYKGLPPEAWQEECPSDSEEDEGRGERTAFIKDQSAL
# Experiment: furin cleavage Z-score vs untreated control; higher = more cleavage, active = 3.5 or more, inactive = 1 or less, 8 variable residues between constant flanks
# In short: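 Read counts from sequencing released DNA gave abundance for each bead-bound 8-mer peptide–cDNA fusion cut by purified furin over 7.5, 15 or 30 min. The cleavage Z-score compares log counts with furin-free reactions after lowess adjustment and median absolute deviation scaling.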
# 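Note: purified furin at 1:10 enzyme:substrate in 50 mM HEPES pH 7.5.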
Sequence,furin cleavage Z-score (7.5 min),furin cleavage Z-score (15 min),furin cleavage Z-score (30 min)
B1,1.26,0.665 (inactive),0.144 (inactive)
B2,0.453 (inactive),-0.904 (inactive),0.989 (inactive)
B3,-0.406 (inactive),-0.477 (inactive),0.265 (inactive)
B4,3.67 (active),2.35,2.39
B5,-0.486 (inactive),0.851 (inactive),0.124 (inactive)
B6,0.903 (inactive),2.44,0.32 (inactive)
B7,5.83 (active),5.27 (active),4.62 (active)
B8,-0.482 (inactive),-0.223 (inactive),1.34
B9,0.883 (inactive),-1.9 (inactive),1.03
B10,6.6 (active),7.47 (active),8.24 (active)
B11,7.76 (active),6.48 (active),7.18 (active)
B12,3.94 (active),3.83 (active),4.7 (active)
B13,0.451 (inactive),-1.62 (inactive),-1.1 (inactive)
B14,0.24 (inactive),0.132 (inactive),-1.59 (inactive)
B15,-0.934 (inactive),-0.739 (inactive),-0.88 (inactive)
B16,1.38,0.361 (inactive),0.641 (inactive)
B17,-0.191 (inactive),-1.02 (inactive),-2.02 (inactive)
B18,-1.23 (inactive),-0.24 (inactive),-0.964 (inactive)
B19,-0.849 (inactive),-1.69 (inactive),0.522 (inactive)
B20,0.518 (inactive),0.088 (inactive),-1.06 (inactive)
B21,0.599 (inactive),0.44 (inactive),1.09
B22,1.39,-0.784 (inactive),-0.578 (inactive)

Sequence,furin cleavage Z-score (7.5 min),furin cleavage Z-score (15 min),furin cleavage Z-score (30 min)
B23,0.261 (inactive),1.76,0.118 (inactive)
B24,0.174 (inactive),0.632 (inactive),-1.05 (inactive)
B25,-1.4 (inactive),-0.0107 (inactive),-2.04 (inactive)
B26,2.6,5.21 (active),5.09 (active)
B27,0.666 (inactive),1.67,0.974 (inactive)
B28,0.195 (inactive),0.0646 (inactive),0.773 (inactive)
B29,11.6 (active),11.6 (active),7.27 (active)
B30,9.53 (active),9.46 (active),8.14 (active)
B31,1.1,2.02,0.756 (inactive)
B32,-0.752 (inactive),0.088 (inactive),1.03
B33,1.13,0.843 (inactive),-0.486 (inactive)
B34,-1.24 (inactive),-0.966 (inactive),-0.511 (inactive)
B35,8.79 (active),11.3 (active),9 (active)
B36,3.65 (active),4.35 (active),4.12 (active)
B37,-0.899 (inactive),-0.739 (inactive),-0.913 (inactive)
B38,0.791 (inactive),0.404 (inactive),0.281 (inactive)
B39,13 (active),11.7 (active),9.8 (active)
B40,-0.691 (inactive),-0.739 (inactive),-0.629 (inactive)
B41,9.33 (active),9.7 (active),7.2 (active)
B42,0.463 (inactive),2.4,0.0409 (inactive)
B43,-1.1 (inactive),-0.681 (inactive),-1.54 (inactive)
